Source: PubChem BioAssay AID1159580 (chemical genetic matrix, 2015)
Several values for one entry are separate records, joined by “and”; a condition that tells them apart may be missing. Identical values can stand only once. In all, about 5,500 compounds went through this assay and about 2,000 (36%) were called active. Roughly 18% stayed inconclusive and do not appear here. Cut-off read from the data, not from the text of the source: active = normalized growth mostly below about 0.91 (no sharp cut-off); inconclusive = no clear call, values can overlap the other calls; inactive = mostly above about 0.92. This is one part of the list.

Test: chemical genetic growth profiling, strain panel (AID 1159580);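 note: tested at 20 µM; growth read once vehicle control cultures reached saturation at 30 °C; 1 = growth at the plate median or of vehicle wells; lower values mean less growth of the strain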
Conditions: S. cerevisiae deletion strains, growth OD

Measured: normalized growth

CC(C)[N+](C)(CCOC(=O)C1c2ccccc2Oc2ccccc21)C(C)C
inactive: locus YAL013W, strain DEP1, active compounds read low 1.01 | locus YAL021C, strain ccr4, active compounds read low 1.01 | locus YAL026C, strain drs2, active compounds read low 1.03 | locus YAL030W, strain snc1, active compounds read low 1.02 | locus YAL040C, strain CLN3, active compounds read low 1.01 | locus YBL061C, strain skt5, active compounds read low 0.989 | locus YBR009C, strain hhf1, active compounds read low 0.997 | locus YBR021W, strain FUR4, active compounds read low 1.02 | locus YBR023C, strain chs3, active compounds read low 1.02 | locus YBR171W, strain sec66, active compounds read low 1.01 | locus YBR229C, strain ROT2, active compounds read low 0.997 | locus YBR231C, strain swc5, active compounds read low 1.01 | locus YBR279W, strain paf1, active compounds read low 0.99 | locus YCL011C, strain gbp2, active compounds read low 1.01 | locus YCL016C, strain dcc1, active compounds read low 1.01 | locus YCL029C, strain bik1, active compounds read low 1.01 | locus YCL061C, strain MRC1 (second series), active compounds read low 1.01 | locus YCL069W, strain vba3, active compounds read low 0.993 | locus YCR088W, strain abp1, active compounds read low 1.01 | locus YDL005C, strain med2, active compounds read low 1.02 | locus YDL035C, strain GPR1, active compounds read low 1.01 | locus YDL040C, strain nat1, active compounds read low 0.996 | locus YDL074C, strain BRE1, active compounds read low 1.02 | locus YDL101C, strain DUN1, active compounds read low 1 | locus YDL134C, strain PPH21, active compounds read low 1 | locus YDL185W, strain tfp1, active compounds read low 1 | locus YDL192W, strain arf1, active compounds read low 1.01 | locus YDR001C, strain nth1, active compounds read low 0.996 | locus YDR069C, strain doa4, active compounds read low 1 | locus YDR101C, strain arx1, active compounds read low 0.997 | locus YDR137W, strain rgp1, active compounds read low 1.01 | locus YDR150W, strain NUM1, active compounds read low 1.01 and 1 | locus YDR159W, strain sac3, active compounds read low 0.987 | locus YDR162C, strain NBP2, active compounds read low 1.02 | locus YDR195W, strain ref2 0.976 | locus YDR297W, strain sur2, active compounds read low 0.999 | locus YDR318W, strain mcm21, active compounds read low 1.01 | locus YDR334W, strain swr1, active compounds read low 1 | locus YDR335W, strain msn5, active compounds read low 1.01 | locus YDR363W, strain ESC2, active compounds read low 1.05 | locus YDR388W, active compounds read low 1.01 | locus YDR392W, strain spt3, active compounds read low 0.98 | locus YDR502C, strain sam2, active compounds read low 1 | locus YEL003W, strain gim4, active compounds read low 1 | locus YEL037C, strain rad23, active compounds read low 0.995 | locus YEL061C, strain CIN8 (second series), active compounds read low 0.995 | locus YEL061C, strain CIN8, active compounds read low 1.01 | locus YER002W, strain NOP16, active compounds read low 1.02 | locus YER015W, strain faa2, active compounds read low 1.01 | locus YER016W, strain bim1, active compounds read low 1.01 | locus YER110C, active compounds read low 1 | locus YER111C, strain swi4, active compounds read low 0.993 | locus YER155C, strain BEM2 (second series), active compounds read low 0.955 | locus YER155C, strain BEM2, active compounds read low 1.01 | locus YER167W, strain BCK2, active compounds read low 1.01 | locus YFR010W, strain ubp6, active compounds read low 0.994 | locus YGL078C, strain dbp3, active compounds read low 1.01 | locus YGL086W, strain mad1, active compounds read low 0.998 | locus YGL167C, strain pmr1, active compounds read low 0.997 | locus YGL173C, strain kem1, active compounds read low 1 | locus YGL227W, strain vid30, active compounds read low 1.02 | locus YGL240W, strain doc1, active compounds read low 0.983 | locus YGL248W, strain PDE1, active compounds read low 0.997 | locus YGL253W, strain hxk2, active compounds read low 1.02 | locus YGR078C, strain PAC10, active compounds read low 1 and 1.01 | locus YGR135W, strain pre9, active compounds read low 1.01 | locus YGR229C, strain SMI1, active compounds read low 1.02 | locus YGR252W, strain gcn5, active compounds read low 0.956 | locus YHR013C, strain ard1, active compounds read low 1.04 | locus YHR027C, strain rpn1, active compounds read low 1.01 | locus YHR030C, strain SLT2, active compounds read low 1 and 1.05 | locus YHR079C, strain IRE1 (second series), active compounds read low 1.01 | locus YHR079C, strain IRE1, active compounds read low 1.05 | locus YHR094C, strain hxt1, active compounds read low 1 | locus YHR129C, strain ARP1, active compounds read low 1 | locus YHR142W, strain chs7, active compounds read low 0.994 | locus YHR200W, strain rpn10, active compounds read low 1.01 | locus YIL066C, strain RNR3, active compounds read low 1.01 | locus YIL073C, strain SPO22, active compounds read low 1.03 | locus YIL125W, strain kgd1, active compounds read low 1.01 | locus YIR030C, strain dcg1, active compounds read low 1.01 | locus YJL092W, strain hpr5, active compounds read low 1 | locus YJL095W, strain BCK1 (second series), active compounds read low 1.01 | locus YJL095W, strain BCK1, active compounds read low 0.996 and 1.01 | locus YJL115W, strain asf1, active compounds read low 1 | locus YJL129C, strain trk1, active compounds read low 1.01 | locus YJL134W, strain LCB3, active compounds read low 1.01 | locus YJL154C, strain vps35, active compounds read low 1.01 | locus YJL164C, strain tpk1, active compounds read low 0.995 | locus YJL166W, strain qcr8, active compounds read low 0.98 | locus YJL168C, strain set2, active compounds read low 1 | locus YJL187C, strain SWE1 (second series), active compounds read low 1 | locus YJR043C, strain POL32, active compounds read low 1 | locus YJR066W, strain TOR1, active compounds read low 0.985
